SKKanGAS inh: inhibitors of SKKanGAS S. pyogenes growth in kanamycin (SK-promoter or general growth effect); BacTiter-Glo, 6 h; inhibition, % at 7.5 µM; hit rate 1.3% among 300,000; AID 1662;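 active means mean replicate score, as percent of positive control median, at least 50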;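 further: strain carries kanamycin resistance gene driven by streptokinase promoter and grows in 40 µg/ml kanamycin; loss of luminescence reflects streptokinase promoter inhibition or plain growth inhibition; 0% = median of DMSO wells and 100% = positive control at its reference dose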
PHOSPHO1 block: PHOSPHO1 (human) inhibition; inhibition, % at 13.3 µM; Q8TCT1; hit rate 1.1% among 290,000; AID 1565; recombinant PHOSPHO1, absorbance phosphatase assay; in the data active means inhibition above about 60%
WT yeast gro inh: growth inhibition of WT yeast, mitochondrial fusion screen; mitochondrial fusion phenotypic screen, WT strain; inhibition, % at 10 µM; hit rate 2.1% among 190,000; AID 1362; in the data active means inhibition above about 58%; tested in S. cerevisiae
Platelet DG rel: modulates dense granule release in human platelets | human platelet-rich plasma, SFLLRN dense granule ATP release, luminescence | inhibition, %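 (compounds screened at 7.5 µM in platelet-rich plasma)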 | hit rate 0.22% among 300,000;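 active means mean replicate score, as percent of positive control, at or above 50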
Rtt109 Vps75: inhibitors of Candida albicans Rtt109/Vps75 histone acetyltransferase; Q5AAJ8; purified Rtt109/Vps75, ThioGlo CoA-SH fluorescence, 4 h; inhibition, % at 34.9 µM; hit rate 0.16% among 330,000; AID 540336;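 active means inhibition of at least 50% in every replicate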
Target sequence (Q5AAJ8 whole entry, looked up): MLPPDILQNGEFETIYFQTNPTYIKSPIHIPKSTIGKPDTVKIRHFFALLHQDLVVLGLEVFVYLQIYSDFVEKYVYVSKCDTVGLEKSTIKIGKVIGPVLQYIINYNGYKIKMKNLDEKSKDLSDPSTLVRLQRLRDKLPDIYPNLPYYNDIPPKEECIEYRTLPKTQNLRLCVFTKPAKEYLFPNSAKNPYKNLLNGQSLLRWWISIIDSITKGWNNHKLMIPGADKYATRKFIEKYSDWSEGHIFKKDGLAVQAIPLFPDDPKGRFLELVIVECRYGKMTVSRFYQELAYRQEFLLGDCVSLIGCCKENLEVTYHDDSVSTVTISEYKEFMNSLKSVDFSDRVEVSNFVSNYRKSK
TPT1 inhibitor: C. albicans TPT1 enzyme inhibition. recombinant caTPT1, FP RNA substrate dephosphorylation. inhibition, % at 5 µM. hit rate 0.81% among 300,000. AID 1962;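 active means inhibition above the mean of all tested compounds plus 3 SD, set per screening campaign, cut at about 24% in these data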;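 further: plate controls were DMSO alone for no effect and ferristatin control at 100 nM for full effect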
caTPT1 confirm: TPT1 (C. albicans) inhibition, confirmation; shares compounds with TPT1 inhibitor; hit rate 74% among 2,400; recombinant caTPT1, fluorescence polarization, RNase T1 coupled; inhibition, % at 5 µM;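 active means inhibition above the primary screen limit, the mean inhibition of all tested compounds plus 3 SD, cut at about 25% in these data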
RNase T1 counter: blocks Aspergillus oryzae RNase T1, a TPT1 counter-screen | shares compounds with TPT1 inhibitor | RNase T1 cleavage, fluorescence polarization, 1536-well | inhibition, % at 5 µM | hit rate 83% among 2,400 | AID 2153;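 active means inhibition above the solvent-only control well mean plus 3 SD, limit set per screening run, cut at about 23% in these data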;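 further: plate controls were DMSO wells with enzyme for no effect and wells without RNase T1 for full effect; inhibitors block cleavage so intact labeled substrate keeps polarization high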
Target sequence (P00651 whole entry, looked up): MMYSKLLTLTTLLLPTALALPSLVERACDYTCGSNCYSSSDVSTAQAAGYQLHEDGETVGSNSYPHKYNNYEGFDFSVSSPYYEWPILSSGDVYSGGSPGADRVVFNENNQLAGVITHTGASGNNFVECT
An asterisk follows results filed as active; · = not tested or not shown. A selection: hits, their analogues and other compounds. The true share with any hit is near 3.9%.

SMILES	SKKanGAS inh	PHOSPHO1 block	WT yeast gro inh	Platelet DG rel	Rtt109 Vps75	TPT1 inhibitor	caTPT1 confirm	RNase T1 counter
S=c1[nH]nc(-c2ccco2)n1-c1ccc(Cl)cc1	-3.9	-9.1	12.4	15.4	5.5	-1.2	·	·
O=C(COC(=O)c1ccccc1Br)Nc1cccnc1Cl	·	·	·	·	-5.1	·	·	·
CC(C)(C)[C@H]1C=C(C(=O)N2CCN(Cc3ccc4c(c3)OCO4)CC2)O[C@@H](OCCCCO)C1	4.2	31.7	7.5	18.1	2.6	0.3	·	·
Cc1nnc(SCC(=O)NCC2COc3ccccc3O2)s1 (centres undefined)	·	·	·	·	-0.2	·	·	·
CCOc1ccc(-n2c(C)nc3c(cnn3-c3ccc(Cl)cc3)c2=O)cc1	-0.6	10.5	-3.2	3.5	-5.2	·	·	·
Cc1cc(/C=C2/SC(=S)N(c3cccc(C(F)(F)F)c3)C2=O)c(C)n1-c1cccnc1	10.1	·	·	3.6	4.3	87.7*	91.6*	98.9*
COc1ccc(OCC(=O)N/N=C(\C)c2cc3ccccc3o2)cc1	-2.1	-13.6	4.7	9.8	3.3	27.3*	23.7	34.6*
Cc1ccc(C(=O)N/C(=C/c2ccc(-c3ccc([N+](=O)[O-])cc3)o2)C(=O)NCCCN(C)C)cc1	2.0	·	·	-9.5	-3.7	26.2*	24.4*	32.8*
CCN(CC)c1ccc(/C=C(/C#N)c2nc3ccc(C)cc3[nH]2)c(OC(C)C)c1	14.9	-9.1	27.6	-11.8	-3.1	138.8*	130.0*	124.2*
CCN(CC)c1nc(C)c(C(=S)Nc2cc([N+](=O)[O-])ccc2Cl)s1	-4.3	-11.6	2.3	1.3	9.5	28.3*	61.0*	73.2*
O=C(Oc1ccc(/C=N/Nc2ccccc2)cc1)c1ccccc1	11.6	-46.4	23.4	2.4	-28.7	-1.9	·	·
COc1ccc(OC)c(Nc2nc(-c3cccs3)cs2)c1	-8.2	-3.4	37.0	3.5	-3.4	1.9	·	·
COC(CN(C)C(=O)c1ccc2c(c1)NC(=O)c1ccccc1S2)OC	4.4	42.2	·	2.1	1.0	·	·	·
CC1=CC(=O)C(C(C)C)=C/C1=C(\c1cc(C(C)C)c(OP(=O)(O)O)cc1C)c1ccccc1C(=O)O	3.1	46.6	·	0.0	-2.4	-1.7	·	·
CSCCC(NC(=O)c1ccccc1Cl)C(=O)N1CCCCC1 (centres undefined)	·	·	·	·	8.5	·	·	·
CC1CCc2c(sc(Nc3nc4c(F)cccc4s3)c2C(N)=O)C1 (centres undefined)	3.4	41.4	36.7	0.0	0.7	47.6*	57.0*	68.7*
Cc1cc(/C=C2\SC(=S)NC2=O)c(C)n1-c1ccc(O)cc1	99.6*	27.7	·	6.6	11.4	94.7*	108.4*	119.2*
O=C1/C(=C/c2ccc([N+](=O)[O-])cc2)C=C(c2ccccc2)N1c1ccccc1	-11.6	15.9	-10.3	-1.2	·	34.6*	11.8	22.9*
CSc1nsc(/C=C/Nc2cccc(Cl)c2)c1C#N	·	-50.4	4.4	·	-0.9	35.7*	26.4*	34.1*
N#Cc1c(N)n(-c2ccccc2N)c2nc3ccccc3nc12	6.0	32.2	·	-5.7	-7.1	6.7	·	·
COc1c(Cl)cnn(-c2ccccc2)c1=O	-4.1	11.6	-9.3	2.0	-2.1	0.6	·	·
CC1Cc2ccccc2N1C(=O)c1ccc(N2CCCCC2)c([N+](=O)[O-])c1 (centres undefined)	7.0	-4.5	43.1	2.8	-2.1	-1.8	·	·
CCOC(=O)Nc1ccc2c(CNC(C)c3ccccc3OC)cc(=O)oc2c1 (centres undefined)	2.3	-8.0	·	0.7	5.5	-3.2	·	·
Cc1ccccc1OCC(=O)N/N=C/c1cccc2cccnc12	-0.7	28.0	·	4.5	7.0	2.9	·	·
Cc1ccc(NC(=O)C(C)SCc2nc3sc4c(c3c(=O)[nH]2)CCCC4)nc1 (centres undefined)	23.1	17.6	·	-0.9	-1.1	26.0*	36.9*	44.7*
SMILES	SKKanGAS inh	PHOSPHO1 block	WT yeast gro inh	Platelet DG rel	Rtt109 Vps75	TPT1 inhibitor	caTPT1 confirm	RNase T1 counter
O=C(CSc1nnc2ccccn12)NNC(=O)c1ccc(Cl)cc1	-5.9	-18.4	9.0	-3.8	-9.8	2.5	·	·
COc1ccc(OC)c(N=c2ssnc2Cl)c1	1.4	28.7	1.3	3.2	1.5	-0.7	·	·
C=CCOC(=O)C1=C(C)NC(SCC(=O)NC(=O)OCC)=C(C#N)C1c1cccnc1 (centres undefined)	4.7	77.5*	-5.3	0.0	0.6	24.7*	23.0	31.2*
Cc1ccc(CSCC2Nc3ccc(C(=O)N4CCN(c5cccc(C)c5)C(C)C4)cc3NC2=O)cc1 (centres undefined)	8.0	-8.1	·	-4.1	·	109.7*	21.4	33.0*
NNC(=O)c1oc2nc(-c3ccco3)cc(-c3ccco3)c2c1N	19.6	22.5	·	24.5	·	65.8*	47.8*	60.7*
CCn1cc(C(=O)O)c(=O)c2cc(F)c(N3CCNCC3)cc21	3.9	8.4	-2.0	-0.4	4.1	-1.2	·	·
CCOC(=O)C1=C(CSc2nc3c(cc2C#N)CCC3)OC(N)=C(C#N)C1c1ccccc1 (centres undefined)	1.1	-12.4	-9.5	-13.3	-4.6	3.8	·	·
N#C/C(=C\c1coc2ccc(O)cc2c1=O)C(=O)Nc1nc2ccccc2s1	37.0	-64.2	·	-1.1	28.5	28.4*	92.8*	89.5*
O=C(COC(=O)CCN1C(=O)/C(=C\C=C\c2ccccc2)SC1=S)Nc1cc(F)ccc1F	2.3	22.6	10.0	8.6	-3.9	27.7*	33.5*	42.3*
CN1CCc2c(sc3c2C(=O)NC(c2cccs2)N3)C1 (centres undefined)	5.6	21.6	-8.7	5.9	-4.1	33.6*	23.4	35.3*
CC1(C)Cc2c(c(N3CCOCC3)nc3sc(-c4ccc(C(=O)O)o4)c(N)c23)CO1	22.0	-13.3	-8.4	11.4	-24.4	32.8*	35.0*	46.9*
Cc1ccc(CC(=O)CCc2ccccc2)cc1	15.3	·	·	-0.5	-12.0	33.6*	4.8	5.2
COc1ccc(CNC(=O)CN(c2cccc(OC)c2)S(C)(=O)=O)cc1	-5.2	-12.3	-16.4	2.0	·	75.8*	1.7	5.7
COc1ccccc1N1CCN(C2CCCN(C(=O)CCN3CCCCO3)C2)CC1 (centres undefined)	-2.4	29.3	·	4.9	4.4	-5.5	·	·
COc1ccc(C2CC(c3ccccc3)=NN2c2ccc(N)cc2)cc1 (centres undefined)	-5.7	-13.0	37.9	11.6	5.7	28.7*	38.0*	50.5*
Cn1ncc(SCc2ccccc2)c(Cl)c1=O	-2.2	43.0	·	-0.3	-1.2	-3.7	·	·
CNC(=O)c1c(NC(=O)c2ccc(S(=O)(=O)N3CC(C)OC(C)C3)cc2)sc2c1CCN(C(C)C)C2 (centres undefined)	2.7	27.0	·	22.3	-9.6	7.6	·	·
Cc1ccc(NC(=O)CNC(=O)c2cccc(C)c2)nc1	3.0	·	·	-16.1	5.2	-2.8	·	·
CCCCCN(C(=O)CCC(=O)OCCOc1ccccc1Cl)c1c(N)n(CCCC)c(=O)[nH]c1=O	-0.2	·	·	8.9	-29.1	0.1	·	·
Cc1ccsc1C1NC(=O)c2c(sc3c2CCN(C)C3)N1 (centres undefined)	0.9	2.7	10.8	-55.3	-5.5	60.8*	55.5*	65.0*
COc1ccc(N2CCN(C(=O)c3ccc4c(c3)NC(=O)C(CSCc3ccc(C)cc3)N4)CC2)cc1 (centres undefined)	3.9	-0.1	·	-3.1	·	92.3*	21.6	34.2*
C#C[C@]1(O)CC[C@H]2[C@@H]3CCc4cc(OC)ccc4[C@H]3CC[C@@]21C	3.2	1.1	23.8	1.4	2.7	1.5	·	·
COc1ccc(/C=C2/CC/C(=C\c3ccc(OC)c(OC)c3OC)C2=O)c(OC)c1OC	7.1	0.6	5.8	5.3	9.6	24.4*	36.5*	42.7*
CCn1c(SCc2ccc(OC)c(F)c2)nc2ccccc2c1=O	25.1	16.1	·	-4.7	-2.5	0.3	·	·
